Experimental data from PubChem BioAssay.
Unmarked numbers belong to inactive results.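 Rule for the calls: active = inhibition at or above 50% at 10 µM; inactive = inhibition below 50%.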

assay: blockers of RIG-like receptor reporter activation – cell-based, Sendai virus stimulus, luciferase, 10K MLSCN set, TLR/RLR signaling modifier project, primary screen (AID 602276); conditions: HEK293 RL24 IRF3 luciferase reporter, at 10 µM, active compounds read high;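 note: firefly luciferase from ISG56 promoter only with Renilla not read in this screen; 0% = Sendai virus plus DMSO and 100% = medium plus DMSO without virus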

| Structure (SMILES) | inhibition [%] |
| --- | --- |
| O=C(CSc1nnc(-c2ccccn2)n1Cc1ccccc1)N1CCCC1 | 3.06 |
| Cc1[nH]nc(-c2ccc(O)c(C)c2O)c1-c1cnn(-c2ccccc2)c1 | 11.4 |
| O=C(CN1CCSCC1)N1CCc2[nH]c3ccc(Br)cc3c2C1 | 10.7 |
| COc1ccccc1C1N(c2ccc(F)cc2)C(=O)C2CCCN21 (stereo not given) | 9.07 |
| Cc1cc(N2C(=O)CC(N3CCN(c4ccc(C(=O)c5cccs5)cc4)CC3)C2=O)no1 (stereo not given) | -4.13 |
| CC(C)(C)NC(=O)C(Cc1ccccc1)NS(=O)(=O)c1cccc2nsnc12 (stereo not given) | 3.22 |
| COc1ccc(N2C(=O)c3cccc4cccc(c34)C2=O)nn1 | 9.08 |
| O=C(CSc1ccccc1C(=O)NCCCN1CCCC1=O)NCc1ccco1 | 11.7 |
| Cc1ccc(OCC(O)Cn2c(NCCc3ccccc3)nc3c2c(=O)[nH]c(=O)n3C)cc1 (stereo not given) | -0.0675 |
| CC1CCCC(C)N1CCNC(=O)C1CCN(S(=O)(=O)N2CCCCC2)CC1 (stereo not given) | -6.08 |
| Cc1nc2ncnn2c(N2CCC(C(=O)NCC3CCCO3)CC2)c1Cc1ccccc1 (stereo not given) | 8.8 |
| COc1ccc(NC(=O)Nc2ccc(N3CCCC3=O)cc2)cc1OC | 4.01 |
| CC(NC(=O)NC12CC3CC(CC(C3)C1)C2)C1CCCO1 (stereo not given) | 15.3 |
| COc1ccc(N2CCN(C(=O)CSc3ccccc3)CC2)cc1 | -14.2 |
| COC(=O)c1cccc(NC(=O)CN2CCN(Cc3ccccc3)CC2)c1 | 12.8 |
